Values joined by “and” are separate entries in the source; they are usually repeats but may differ in a detail not shown here. Equal values may be shown once. Records with an inconclusive call do not appear. Entries that show only a call come without a potency. Values without a mark were called inactive. Active and inactive are the calls of the source. Calls follow the shape of the dose curve; as a rule, active = well fitted curve in the direction sought with a large enough effect; inconclusive = small, poorly fitted or top-dose-only effect, or another doubt; inactive = no such curve, though single readings can be large; an effect the other way counts as inactive or inconclusive. *1 amine or outer side, *2 acyl side, *3 side chain or, on linkers, in order; H or OH if unused. Where a SMILES comes first, the peptide text is derived from it. Bridges are numbered along the chain shown (N, C = ends). X6 = O=C(CCC[*:2])[*:1]

37 compounds from PubChem BioAssay (NCATS) can be followed below.

A short description of one test: qHTS Assay for Identifying Gametocytocidal Compounds (AID 743244).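 Also: actives lower the fluorescent signal which means gametocytes are killed.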 The conditions noted are these: P. falciparum 3D7 stage III-V gametocytes, alamarBlue, 72 h; max response: active compounds read low. A digest of the protocol:
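Viability read-out was resazurin reduction (alamarBlue, 24 h) measured at Ex 525/Em 598 nm. Beforehand, late-stage (III-V) 3D7 P. falciparum gametocytes at 20,000 cells/well were incubated with compound 72 h at 37C under 5% CO2.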
For orientation: In qHTS, concentration-response curves come from the screen itself.
As for `C[C@]12C=CC(=O)C=C1CC[C@@H]1[C@@H]2[C@@H](O)C[C@@]2(C)[C@H]1CC[C@]2(O)C(=O)COC(=O)CCC(=O)O`, the max response was -8.44%.

On to `C[C@@H]1C[C@H]2[C@@H]3CCC4=CC(=O)C=C[C@]4(C)[C@@]3(F)[C@@H](O)C[C@]2(C)[C@@]1(O)C(=O)COP(=O)(O)O`, for which the max response is 10.9%. The same measure, in the same setting: the figure for `OC[C@H]1O[C@@H](OCCc2ccc(O)cc2)[C@H](O)[C@@H](O)[C@@H]1O` is 2.01%; for `OC[C@H]1O[C@@H](n2cnc3c2NC=NC[C@H]3O)C[C@@H]1O` it is -6.17%. The same measure, in the same setting: under `CCC(=O)NS(=O)(=O)c1ccc(-c2c(-c3ccccc3)noc2C)cc1` stands 39.9%; under `CN1Cc2c(N)cccc2C(c2ccccc2)C1` (stereo not given), 14.6% and -4.23%; under `CCC[C@@H]1C[C@@H](C(=O)N[C@@H]([C@H]2O[C@H](SC)[C@H](OP(=O)(O)O)[C@@H](O)[C@H]2O)[C@H](C)Cl)N(C)C1`, 4.72% and 1.78%. Regarding `CC(=O)OC(C)OC(=O)C(C)c1ccc(-c2ccccc2)c(F)c1` (stereo not given), the max response was -5.75% and -9.98%. As for `Cc1onc(-c2ccccc2)c1C(=O)N[C@@H]1C(=O)N2[C@@H]1SC(C)(C)[C@@H]2C(=O)O`, the max response is -0.392%.

The nature of another test: P-glycoprotein substrates identified in KB-3-1 adenocarcinoma cell line, qHTS therapeutic library screen (AID 1346986). Also: nearly all actives have a fitted effect of over 60% in size. The conditions noted are these: KB-3-1 parental cells viability, CellTiter-Glo, 72 h; series mostly up to 44.5 µM. Put shortly: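 Compounds were tested in dose-response against KB-3-1 and KB-8-5-11 cells at 37 degree C for 72 h, and viability was measured by luminescence. AC50 values came from curve fitting with class-based activity calls.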
As to `CC(C(=O)O)C1CCC2(C)C3C(=O)C=C4C(CCC(=O)C4(C)C)C3(C)CCC12C` (stereo not given), the Potency entry is “inactive”.

For `C[C@@H]1O[C@@H](O[C@H]2[C@H](O[C@H]3CC[C@@]4(C)C(CC[C@]5(C)C4CC=C4[C@@H]6CC(C)(C)CC[C@]6(C(=O)O)CC[C@]45C)[C@]3(C)CO)OC[C@H](O)[C@@H]2O)[C@H](O)[C@H](O[C@@H]2OC[C@@H](O)[C@H](O)[C@H]2O)[C@H]1O` (stereo not given in full), the outcome is “inactive [at 9.29 µM]”.

For `CC1=CC(=O)CC(C)(CO[C@@H]2O[C@H](CO)[C@@H](O)[C@H](O)[C@H]2O)C1(O)/C=C/C(C)=C/C(=O)O` (stereo not given in full), the Potency entry was “inactive”. With `COc1ccc(C)c2sc(NC(=O)c3ccncc3)nc12`, the Potency result is “inactive”. Still for that read-out and setting: the entry for `CC(CCC1C(C(=O)O)=CC(=O)CC1(C)C)O[C@@H]1O[C@H](CO)[C@@H](O)[C@H](O)[C@H]1O` (stereo not given in full) is “inactive”; for `CC1=CC(=O)CC(C)(C)C1CCC(C)OC1OC(COC(=O)c2cc(O)c(O)c(O)c2)C(O)C(O)C1O` (stereo not given) it is “inactive”. Still for that read-out and setting: the entry for `C[C@]12C=CC(=O)C=C1CC[C@@H]1[C@@H]2[C@@H](O)C[C@@]2(C)[C@H]1CC[C@]2(O)C(=O)COC(=O)CCC(=O)O` is “inactive”. In the case of `C[C@@H]1O[C@@H](O[C@H]2[C@H](OC(=O)C34CCC5(C)C(=CCC6C7(C)CC(O)C(O[C@@H]8O[C@H](C(=O)O)[C@@H](O)[C@H](O)[C@H]8O)C(C)(C(=O)O)C7CCC65C)C3CC(C)(C)CC4O)O[C@H](C)[C@@H](O)[C@@H]2O)[C@H](O)[C@@H](O[C@@H]2OC[C@](O)(CO)[C@H]2O[C@@H]2O[C@H](CO)[C@@H](O)[C@H](O)[C@H]2O)[C@H]1O` (stereo not given in full), the outcome was “inactive [at 9.29 µM]”.

With `C[C@@H]1C[C@H]2[C@@H]3CCC4=CC(=O)C=C[C@]4(C)[C@@]3(F)[C@@H](O)C[C@]2(C)[C@@]1(O)C(=O)COP(=O)(O)O`, the Potency result was “inactive”. Same read-out and setting: the entry for `C=CC1(C)CC(O)C2(CCC3C(C)(C(=O)O)CCCC3(C)C2=O)C1` (stereo not given) is “inactive”.

Regarding `O=C(O)c1ccc(CCCc2ccc(OCCc3ccc(F)cc3)cc2)o1`, the Potency entry is “inactive”.

For `C=CC(C)(O)CC/C=C(\C)C(=O)OC1CC2(C(=O)O)CCC3(C)C(=CCC4C5(C)CCC(OC6OC(COC7OCC(O)C(O)C7O)C(O)C(OC7OCC(O)C(O)C7O)C6OC6OC(CO)C(O)C(O)C6OC6OCC(O)C(O)C6O)C(C)(C)C5CCC43C)C2CC1(C)C` (stereo not given), the outcome is “inactive [at 9.29 µM]”. For `O=C(NCc1ccc(OC(F)(F)F)cc1)C1c2ccccc2C(=O)N1C1CCOCC1` (stereo not given), the Potency entry was “inactive”. The same measure, in the same setting: under `CC1(C)CC[C@]2(C(=O)O)CC[C@]3(C)C(=CCC4[C@@]5(C)C[C@H](O)[C@H](O[C@@H]6OC[C@H](O)[C@H](O)[C@H]6O)[C@@](C)(CO)C5CC[C@]43C)[C@@H]2C1` (stereo not given in full) stands “inactive”; under `CCC(=O)NS(=O)(=O)c1ccc(-c2c(-c3ccccc3)noc2C)cc1`, “inactive”; under `COc1ccc(C(O[C@@H]2O[C@H](CO)[C@@H](O)[C@H](O)[C@H]2O)C(CO)Oc2ccc(/C=C/CO)cc2OC)cc1O` (stereo not given in full), “inactive”. On to `CC1(CO)CC[C@]2(C(=O)O[C@@H]3O[C@H](CO)[C@@H](O)[C@H](O)[C@H]3O)CC[C@]3(C)C(=CCC4[C@@]5(C)CC[C@H](O[C@@H]6O[C@H](C(=O)O)[C@@H](O)[C@H](O)[C@H]6O)C(C)(C)C5CC[C@]43C)C2C1` (stereo not given in full), for which the outcome was “inactive [at 9.29 µM]”. `CCC[C@@H]1C[C@@H](C(=O)N[C@@H]([C@H]2O[C@H](SC)[C@H](O)[C@@H](O)[C@@H]2O)[C@@H](C)O)N(C)C1`: the Potency result was “inactive”. The same measure, in the same setting: under `CC1=C2CC3OC3(C)CCC3OC3(C)CC2OC1=O` (stereo not given) stands “inactive”; under `COc1c2c(c(C)c3c1C(=O)OC3)O[C@@]1(C)C[C@@H](O)[C@]34O[C@](OC)(CC[C@]3(C)[C@H]1C2)OC4(C)C`, “inactive”; under `O=C(/C=C/c1ccc(O)cc1)OCC1=CC2OC(=O)C3=CO[C@@H](O[C@@H]4O[C@H](CO)[C@@H](O)[C@H](O)[C@H]4O)[C@H]1[C@@H]32` (stereo not given in full), “inactive”. On the same count and under the same terms, under `Cc1cc(O)c(C(C)C)cc1O[C@@H]1O[C@H](CO)[C@@H](O)[C@H](O)[C@H]1O` stands “inactive”; under `CCOc1nc2cccc(C(=O)OCc3oc(=O)oc3C)c2n1Cc1ccc(-c2ccccc2-c2noc(O)n2)cc1`, “inactive”. On the same count and under the same terms, the entry for `CC[C@H](C)[C@@H]1NC(=O)[C@H](Cc2ccc(OC)cc2)NC(=O)CCCSC[C@@H](C(=O)N2CCC[C@H]2C(=O)N[C@@H](CC(C)C)C(=O)NCC(N)=O)NC(=O)[C@H](CC(N)=O)NC(=O)[C@H](CCC(N)=O)NC1=O` (Y(Me)IQNCPLG-NH2; linker N-5 via X6) is “inactive”; for `C[C@H]1CC[C@@]2(OC1)O[C@H]1CC3C4CC=C5C[C@H](O)C[C@@H](O[C@@H]6O[C@@H](C)[C@H](O)[C@@H](O)[C@H]6O[C@@H]6O[C@@H](C)[C@H](O)[C@@H](O)[C@H]6O)[C@]5(C)C4CC[C@]3(C)[C@H]1[C@@H]2C` (stereo not given in full) it is “inactive”; for `C=C1[C@H]2CC[C@]3(O)[C@@](CC[C@@H]4[C@](C)(C(=O)O)CCC[C@]43C)(C2)[C@H]1OC(=O)/C(C)=C\C` it is “inactive”.

`CC(=O)OC1C=C(C(=O)O)C2(CO)CCC(C)C(C)(CCc3ccoc3)C2C1` (stereo not given): the Potency result was “inactive”.

In the case of `COC(=O)C1(Cc2ccc(O)cc2)OC(=O)C(OC)=C1c1ccc(O)cc1` (stereo not given), the Potency entry was “inactive”. On the same count and under the same terms, under `CC(=O)OC[C@]1(O)[C@H]2[C@H](OC(=O)CC(C)C)OC=C(CO[C@@H]3O[C@H](CO)[C@@H](O)[C@H](O)[C@H]3O)[C@H]2C[C@@H]1O` stands “inactive”. On the same count and under the same terms, under `C=Cc1cc(O)cc2nc(-c3ccc(O)c(F)c3)oc12` stands “inactive”; under `OC[C@H]1O[C@@H](OC(CCCCc2ccc(O)cc2)CCc2ccc(O)cc2)[C@H](O[C@@H]2OC[C@](O)(CO)[C@H]2O)[C@@H](O)[C@@H]1O` (stereo not given in full), “inactive”.
